Source: the supplement of paper PMC10849652
Of roughly 7,900 targets only a part is listed; those with a hit were picked by preference. About 0.6% of all pairs of compound and target were hits.

Legend:
Experiment in all cases: log2 fold change, soluble protein after heating vs DMSO (PISA); higher = thermal stabilisation; K562 cells, 10 uM, 30 min; active = over 0.2 and 3.5 SD of the protein, either way, in both replicates (recomputed)
[1] = compound: CS(=O)(=O)c1ccc(-c2cnc(N)c(C(=O)Nc3ccccc3)n2)cc1
Summary of the method: (§1)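 For each measurement, 10 μM compound was applied for 30 min to K562 cells at 2×10^6 cells/mL. Aliquots were heated for 3 min across 48°C-58°C, pooled, and extracted in PBS with 0.5% NP-40 at 4°C; the supernatant after 21,000xg for 90 min was soluble protein. This was quantified by TMTpro 16plex LC-MS/MS with channel sums equalised, and thermal stability was reported relative to control samples from duplicates, on a log2 fold-change scale.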

crizotinib = compound: C[C@@H](Oc1cc(-c2cnn(C3CCNCC3)c2)cnc1N)c1c(Cl)ccc(F)c1Cl [crizotinib]
Summary of the method: as §1

[2] = compound: C[C@@H]1COCCN1C2=NC(=NC(=C2)C3(CC3)S(=O)(=O)C)C4=C5C=CNC5=CC=C4
Summary of the method: as §1

[3] = compound: C[C@H](C1=CC=C(C=C1)C(=O)NC2=C3C=CNC3=NC=C2)N
Summary of the method: as §1

duvelisib = compound: C[C@H](Nc1ncnc2nc[nH]c12)c1cc2cccc(Cl)c2c(=O)n1-c1ccccc1 [duvelisib]
Summary of the method: as §1

gandotinib = compound: Cc1cc(Nc2cc(CN3CCOCC3)c3nc(C)c(Cc4ccc(Cl)cc4F)n3n2)n[nH]1 [gandotinib]
Summary of the method: as §1

tozasertib = compound: Cc1cc(Nc2cc(N3CCN(C)CC3)nc(Sc3ccc(NC(=O)C4CC4)cc3)n2)n[nH]1 [tozasertib]
Summary of the method: as §1

[4] = compound: Cc1cc(SCc2sc(-c3ccc(C(F)(F)F)cc3)nc2C)ccc1OCC(=O)O
Summary of the method: as §1

doramapimod = compound: Cc1ccc(-n2nc(C(C)(C)C)cc2NC(=O)Nc2ccc(OCCN3CCOCC3)c3ccccc23)cc1 [doramapimod]
Summary of the method: as §1

ispinesib = compound: Cc1ccc(C(=O)N(CCCN)[C@@H](c2nc3cc(Cl)ccc3c(=O)n2Cc2ccccc2)C(C)C)cc1 [ispinesib]
Summary of the method: as §1

bafetinib = compound: Cc1ccc(NC(=O)c2ccc(CN3CC[C@H](N(C)C)C3)c(C(F)(F)F)c2)cc1Nc1nccc(-c2cncnc2)n1 [bafetinib]
Summary of the method: as §1

[5] = compound: Cc1cccc(CC(=O)N2CCc3c2ccc(-c2cn(C)c4ncnc(N)c24)c3F)n1
Summary of the method: as §1

nilotinib = compound: Cc1cn(-c2cc(NC(=O)c3ccc(C)c(Nc4nccc(-c5cccnc5)n4)c3)cc(C(F)(F)F)c2)cn1 [nilotinib]
Summary of the method: as §1

[6] = compound: Cc1nc(Nc2n[nH]c3c2CN(C(=O)N[C@H](CN(C)C)c2ccccc2)C3(C)C)c2sccc2n1
Summary of the method: as §1

dasatinib = compound: Cc1nc(Nc2ncc(C(=O)Nc3c(C)cccc3Cl)s2)cc(N2CCN(CCO)CC2)n1 [dasatinib]
Summary of the method: as §1

[7] = compound: Cc1ncc(-c2ccnc(Nc3ccc(S(C)(=O)=O)cc3)n2)n1C(C)C
Summary of the method: as §1

[8] = compound: Cn1cc(-c2ccc3c(c2)CCN3C(=O)Cc2cccc(C(F)(F)F)c2)c2c(N)ncnc21
Summary of the method: as §1

[9] = compound: Cn1cc(-c2ccc3nnc(C(F)(F)c4ccc5ncccc5c4)n3n2)cn1
Summary of the method: as §1

tipifarnib = compound: Cn1cncc1[C@@](N)(c1ccc(Cl)cc1)c1ccc2c(c1)c(-c1cccc(Cl)c1)cc(=O)n2C [tipifarnib]
Summary of the method: as §1

mubritinib = compound: FC(F)(F)c1ccc(/C=C/c2nc(COc3ccc(CCCCn4ccnn4)cc3)co2)cc1 [mubritinib]
Summary of the method: as §1

Measured: log2 fold change

TTC38 (UniProt Q5R3I4)
Chain of UniProt Q5R3I4 (Q5R3I4 whole entry, looked up): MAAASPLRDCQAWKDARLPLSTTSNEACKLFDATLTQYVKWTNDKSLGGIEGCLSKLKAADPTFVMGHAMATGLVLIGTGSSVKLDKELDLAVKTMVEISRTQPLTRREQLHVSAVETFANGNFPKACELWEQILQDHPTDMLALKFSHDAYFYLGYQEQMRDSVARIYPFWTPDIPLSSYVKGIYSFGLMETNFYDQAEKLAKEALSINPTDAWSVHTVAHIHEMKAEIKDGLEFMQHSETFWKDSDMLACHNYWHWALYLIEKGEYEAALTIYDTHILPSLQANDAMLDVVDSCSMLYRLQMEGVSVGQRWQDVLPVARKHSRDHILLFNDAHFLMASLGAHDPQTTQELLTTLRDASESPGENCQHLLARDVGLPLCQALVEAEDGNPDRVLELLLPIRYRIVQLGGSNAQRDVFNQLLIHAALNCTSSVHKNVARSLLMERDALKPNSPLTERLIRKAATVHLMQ
inactive: [1] -0.055 | crizotinib -0.085 | [2] -0.085 | [3] -0.073 | duvelisib -0.027 | gandotinib -0.031 | tozasertib 0 | [4] 0.063 | ispinesib 0.06 | bafetinib -0.012 | [5] 0.021 | nilotinib 0.038 | [6] 0.034 | dasatinib 0.024 | [7] -0.04 | [8] 0.071 | [9] -0.021 | tipifarnib 0.05 | mubritinib 0.322
active: doramapimod 0.73

WNK1 isoform 7 (UniProt Q9H4A3)
inactive: [1] 0.022 | crizotinib -0.061 | [2] -0.027 | [3] 0.03 | duvelisib -0.016 | gandotinib -0.032 | tozasertib 0.001 | [4] -0.018 | doramapimod 0.001 | ispinesib -0.044 | bafetinib -0.038 | [5] 0.046 | nilotinib -0.029 | [6] -0.071 | dasatinib 0.102 | [7] 0.022 | [8] 0.178 | [9] -0.022 | tipifarnib -0.022 | mubritinib 0.036

TRMT10A (UniProt Q8TBZ6)
inactive: [1] 0.012 | crizotinib 0.01 | [2] 0.093 | [3] -0.072 | duvelisib 0.053 | gandotinib 0 | tozasertib -0.031 | [4] 0.016 | doramapimod -0.023 | ispinesib 0.028 | bafetinib 0.006 | [5] -0.022 | nilotinib 0.005 | [6] -0.018 | dasatinib -0.059 | [7] -0.002 | [8] 0.104 | [9] 0.008 | tipifarnib -0.022 | mubritinib 0.05

VPS18 (UniProt Q9P253)
Chain of UniProt Q9P253 (Q9P253 whole entry, looked up): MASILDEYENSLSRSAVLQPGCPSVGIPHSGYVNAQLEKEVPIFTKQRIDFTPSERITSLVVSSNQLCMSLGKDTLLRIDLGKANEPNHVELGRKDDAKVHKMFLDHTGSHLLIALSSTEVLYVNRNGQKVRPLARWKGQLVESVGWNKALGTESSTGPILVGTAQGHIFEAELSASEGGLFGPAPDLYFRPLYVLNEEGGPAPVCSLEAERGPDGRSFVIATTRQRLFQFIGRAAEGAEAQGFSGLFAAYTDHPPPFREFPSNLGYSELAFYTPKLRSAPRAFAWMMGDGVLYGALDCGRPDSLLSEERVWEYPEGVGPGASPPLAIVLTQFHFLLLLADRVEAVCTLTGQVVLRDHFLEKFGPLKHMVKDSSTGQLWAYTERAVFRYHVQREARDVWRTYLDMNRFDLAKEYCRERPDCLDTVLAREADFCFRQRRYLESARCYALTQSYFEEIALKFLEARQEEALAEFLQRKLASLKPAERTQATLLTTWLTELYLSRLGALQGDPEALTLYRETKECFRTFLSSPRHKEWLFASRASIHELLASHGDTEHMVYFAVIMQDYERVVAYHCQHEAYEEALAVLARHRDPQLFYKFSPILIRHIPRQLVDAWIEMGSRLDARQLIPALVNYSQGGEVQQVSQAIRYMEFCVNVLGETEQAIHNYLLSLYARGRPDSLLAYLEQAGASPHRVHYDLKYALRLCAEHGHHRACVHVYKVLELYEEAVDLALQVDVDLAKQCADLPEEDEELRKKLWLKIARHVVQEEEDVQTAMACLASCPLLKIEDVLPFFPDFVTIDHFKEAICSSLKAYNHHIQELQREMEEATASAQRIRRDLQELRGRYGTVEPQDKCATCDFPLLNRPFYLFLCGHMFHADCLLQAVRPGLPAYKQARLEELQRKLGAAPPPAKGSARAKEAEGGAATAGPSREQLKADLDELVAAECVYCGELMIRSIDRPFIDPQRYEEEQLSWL
inactive: [1] -0.008 | crizotinib -0.21 | [2] -0.013 | [3] 0.05 | duvelisib -0.035 | gandotinib -0.041 | tozasertib 0.009 | [4] 0.063 | doramapimod -0.014 | ispinesib -0.203 | bafetinib -0.097 | [5] 0.059 | nilotinib -0.052 | [6] -0.069 | dasatinib -0.194 | [7] -0.022 | [8] 0.086 | [9] 0.089 | tipifarnib -0.047 | mubritinib 0.088

TMEM189-UBE2V1 (UniProt I3L0A0)
inactive: [1] 0.063 | crizotinib 0.022 | [2] 0.051 | [3] 0.051 | duvelisib 0.042 | gandotinib 0.007 | tozasertib -0.009 | [4] -0.034 | doramapimod 0.021 | ispinesib 0.071 | bafetinib -0.038 | [5] -0.035 | nilotinib -0.012 | dasatinib -0.009 | [7] 0.055 | [8] 0.015 | [9] 0.069 | tipifarnib 0.056 | mubritinib 0.026
active: [6] 0.229

USP3 (UniProt Q9Y6I4)
Chain of UniProt Q9Y6I4 (Q9Y6I4 whole entry, looked up): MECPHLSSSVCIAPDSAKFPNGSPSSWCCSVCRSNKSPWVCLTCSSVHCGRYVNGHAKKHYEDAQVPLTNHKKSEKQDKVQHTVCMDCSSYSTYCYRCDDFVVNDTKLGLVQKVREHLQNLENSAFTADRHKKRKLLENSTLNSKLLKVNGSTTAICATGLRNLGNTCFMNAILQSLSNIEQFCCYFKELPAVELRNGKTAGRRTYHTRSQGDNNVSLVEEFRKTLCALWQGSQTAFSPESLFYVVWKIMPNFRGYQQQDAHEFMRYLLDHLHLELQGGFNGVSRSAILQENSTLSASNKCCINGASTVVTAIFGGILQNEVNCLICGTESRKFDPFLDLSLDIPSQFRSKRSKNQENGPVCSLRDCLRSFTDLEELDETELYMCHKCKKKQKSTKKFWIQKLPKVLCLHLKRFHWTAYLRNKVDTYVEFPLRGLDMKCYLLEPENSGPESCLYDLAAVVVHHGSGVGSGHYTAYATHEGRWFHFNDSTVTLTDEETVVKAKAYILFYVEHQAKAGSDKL
inactive: [1] 0.065 | crizotinib -0.131 | [2] 0.043 | [3] -0.26 | duvelisib -0.008 | gandotinib -0.246 | tozasertib -0.003 | [4] 0.155 | doramapimod -0.023 | ispinesib -0.04 | bafetinib 0.011 | [5] -0.009 | nilotinib -0.125 | [6] -0.198 | dasatinib -0.185 | [7] -0.026 | [8] 0.027 | [9] -0.023 | tipifarnib -0.226 | mubritinib 0.045

TMEM214 (UniProt Q6NUQ4)
Chain of UniProt Q6NUQ4 (Q6NUQ4 whole entry, looked up): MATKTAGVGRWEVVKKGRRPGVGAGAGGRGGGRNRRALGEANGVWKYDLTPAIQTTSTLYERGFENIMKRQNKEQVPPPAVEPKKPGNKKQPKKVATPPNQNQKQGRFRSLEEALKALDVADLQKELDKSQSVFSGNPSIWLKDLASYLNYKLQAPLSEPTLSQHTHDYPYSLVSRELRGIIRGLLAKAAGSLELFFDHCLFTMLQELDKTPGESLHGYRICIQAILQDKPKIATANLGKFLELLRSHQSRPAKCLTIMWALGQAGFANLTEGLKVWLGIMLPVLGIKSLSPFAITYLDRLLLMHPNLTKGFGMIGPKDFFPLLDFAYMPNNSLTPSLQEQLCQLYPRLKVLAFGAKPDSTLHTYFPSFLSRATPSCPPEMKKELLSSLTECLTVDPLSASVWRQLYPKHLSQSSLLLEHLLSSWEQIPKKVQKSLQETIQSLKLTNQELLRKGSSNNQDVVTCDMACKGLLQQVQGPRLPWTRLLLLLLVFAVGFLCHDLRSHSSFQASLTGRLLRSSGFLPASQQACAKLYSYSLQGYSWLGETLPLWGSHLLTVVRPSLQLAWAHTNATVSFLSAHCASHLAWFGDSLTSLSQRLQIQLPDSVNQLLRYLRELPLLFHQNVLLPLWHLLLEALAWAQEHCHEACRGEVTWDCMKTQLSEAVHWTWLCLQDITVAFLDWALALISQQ
inactive: [1] -0.018 | crizotinib 0.123 | [2] -0.043 | [3] 0.067 | duvelisib 0.011 | gandotinib -0.079 | tozasertib 0.028 | [4] 0.048 | doramapimod -0.013 | ispinesib 0.072 | bafetinib 0.017 | [5] 0.029 | nilotinib -0.117 | [6] -0.02 | dasatinib -0.071 | [7] 0.023 | [8] -0.022 | [9] -0.041 | tipifarnib -0.047 | mubritinib 0.005

VPS33B (UniProt Q9H267)
Chain of UniProt Q9H267 (Q9H267 whole entry, looked up): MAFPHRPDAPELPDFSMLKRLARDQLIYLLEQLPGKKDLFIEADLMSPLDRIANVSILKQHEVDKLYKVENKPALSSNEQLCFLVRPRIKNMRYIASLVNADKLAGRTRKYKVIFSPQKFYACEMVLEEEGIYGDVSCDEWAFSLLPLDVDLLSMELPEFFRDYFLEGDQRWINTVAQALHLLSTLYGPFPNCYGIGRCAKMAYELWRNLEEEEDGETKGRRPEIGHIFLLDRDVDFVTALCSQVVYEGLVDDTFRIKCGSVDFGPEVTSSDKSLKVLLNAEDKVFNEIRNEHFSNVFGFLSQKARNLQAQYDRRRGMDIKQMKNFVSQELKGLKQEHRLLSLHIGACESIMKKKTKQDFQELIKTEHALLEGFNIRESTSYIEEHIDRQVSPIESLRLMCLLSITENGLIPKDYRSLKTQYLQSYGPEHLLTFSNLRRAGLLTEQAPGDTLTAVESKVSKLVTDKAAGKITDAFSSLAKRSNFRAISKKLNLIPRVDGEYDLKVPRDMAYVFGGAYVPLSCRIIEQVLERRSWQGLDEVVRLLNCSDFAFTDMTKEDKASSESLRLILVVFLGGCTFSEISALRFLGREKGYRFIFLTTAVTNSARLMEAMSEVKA
inactive: [1] 0.05 | crizotinib -0.182 | [2] -0.022 | [3] 0.063 | duvelisib -0.004 | gandotinib -0.114 | tozasertib 0.012 | [4] 0.085 | doramapimod -0.01 | ispinesib -0.149 | bafetinib 0.01 | [5] 0.04 | nilotinib -0.056 | [6] -0.158 | dasatinib -0.209 | [7] 0.099 | [8] 0.017 | [9] -0.069 | tipifarnib -0.107 | mubritinib 0.054

VPS13B (UniProt Q7Z7G8)
inactive: [1] 0.023 | crizotinib 0.015 | [2] 0.045 | [3] -0.033 | duvelisib -0.064 | gandotinib -0.062 | tozasertib -0.01 | [4] 0.015 | doramapimod 0.028 | ispinesib -0.134 | bafetinib -0.075 | [5] -0.012 | nilotinib -0.005 | [6] 0.049 | dasatinib 0.047 | [7] -0.004 | [8] 0.005 | [9] 0.029 | tipifarnib 0.037 | mubritinib 0.01

VRK1 (UniProt Q99986)
Chain of UniProt Q99986 (Q99986 whole entry, looked up): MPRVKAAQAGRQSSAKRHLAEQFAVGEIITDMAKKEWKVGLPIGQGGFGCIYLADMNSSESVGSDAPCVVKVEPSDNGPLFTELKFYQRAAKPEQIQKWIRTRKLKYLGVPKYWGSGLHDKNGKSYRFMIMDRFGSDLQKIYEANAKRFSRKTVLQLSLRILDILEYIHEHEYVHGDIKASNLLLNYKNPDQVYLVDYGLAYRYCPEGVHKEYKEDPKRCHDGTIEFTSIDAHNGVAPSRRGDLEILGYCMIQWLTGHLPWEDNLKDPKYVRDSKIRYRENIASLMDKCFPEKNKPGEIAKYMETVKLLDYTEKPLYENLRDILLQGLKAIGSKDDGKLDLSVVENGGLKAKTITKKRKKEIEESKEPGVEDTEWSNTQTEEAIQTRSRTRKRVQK
active: [3] 0.444 | [6] 0.542
inactive: [1] 0.055 | crizotinib -0.11 | [2] 0.126 | duvelisib 0.168 | gandotinib -0.067 | tozasertib -0.096 | [4] 0.161 | doramapimod -0.075 | ispinesib -0.077 | bafetinib 0.035 | [5] 0.078 | nilotinib -0.074 | dasatinib -0.224 | [7] 0.164 | [8] 0.057 | [9] 0.028 | tipifarnib -0.041 | mubritinib 0.008

VTI1A (UniProt Q96AJ9)
Chain of UniProt Q96AJ9 (Q96AJ9 whole entry, looked up): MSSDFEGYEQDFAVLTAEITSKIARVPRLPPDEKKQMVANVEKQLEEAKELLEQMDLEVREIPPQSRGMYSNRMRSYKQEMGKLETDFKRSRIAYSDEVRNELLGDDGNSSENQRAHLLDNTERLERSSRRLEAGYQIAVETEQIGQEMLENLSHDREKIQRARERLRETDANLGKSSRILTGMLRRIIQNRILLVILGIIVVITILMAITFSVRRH
inactive: [1] -0.007 | crizotinib -0.072 | [2] 0.038 | [3] -0.022 | duvelisib 0.1 | gandotinib 0.046 | tozasertib 0.038 | [4] -0.019 | doramapimod 0.054 | ispinesib -0.237 | bafetinib -0.004 | [5] -0.061 | nilotinib -0.006 | [6] -0.001 | dasatinib 0.004 | [7] -0.005 | [8] -0.001 | [9] 0.01 | tipifarnib 0.081 | mubritinib -0.007

VPS35L (UniProt Q7Z3J2)
inactive: [1] 0.054 | crizotinib -0.128 | [2] -0.043 | [3] 0.186 | duvelisib 0.033 | gandotinib 0 | tozasertib 0.026 | [4] 0.023 | doramapimod 0.02 | ispinesib -0.11 | bafetinib 0.006 | [5] -0.008 | nilotinib -0.201 | [6] 0.101 | dasatinib -0.056 | [7] -0.123 | [8] -0.152 | [9] 0.009 | tipifarnib -0.002 | mubritinib 0.02

TXNIP (UniProt Q9H3M7)
inactive: [1] 0.05 | crizotinib -0.36 | [2] -0.103 | [3] -0.188 | duvelisib 0.03 | gandotinib -0.068 | tozasertib -0.06 | [4] 0.01 | doramapimod 0.113 | ispinesib -0.087 | bafetinib 0.03 | [5] -0.072 | nilotinib 0.018 | [6] 0.185 | dasatinib 0.005 | [7] -0.264 | [8] 0.105 | [9] -0.105 | tipifarnib 0.199 | mubritinib -0.264

VTI1B (UniProt Q9UEU0)
Chain of UniProt Q9UEU0 (Q9UEU0 whole entry, looked up): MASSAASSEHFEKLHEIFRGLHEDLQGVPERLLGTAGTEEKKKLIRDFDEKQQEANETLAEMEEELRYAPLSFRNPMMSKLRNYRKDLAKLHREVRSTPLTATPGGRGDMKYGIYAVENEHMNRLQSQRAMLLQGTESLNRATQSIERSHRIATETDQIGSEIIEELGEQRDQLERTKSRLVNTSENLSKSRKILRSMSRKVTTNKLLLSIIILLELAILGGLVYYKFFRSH
active: ispinesib -0.41
inactive: [1] 0.022 | crizotinib -0.089 | [2] 0.025 | [3] 0.032 | duvelisib -0.045 | gandotinib 0.039 | tozasertib 0.005 | [4] -0.077 | doramapimod 0.084 | bafetinib -0.064 | [5] -0.177 | nilotinib 0.013 | [6] 0.015 | dasatinib -0.011 | [7] 0.027 | [8] 0 | [9] 0.037 | tipifarnib 0.085 | mubritinib -0.055

TOMM20 (UniProt Q15388)
Chain of UniProt Q15388 (Q15388 whole entry, looked up): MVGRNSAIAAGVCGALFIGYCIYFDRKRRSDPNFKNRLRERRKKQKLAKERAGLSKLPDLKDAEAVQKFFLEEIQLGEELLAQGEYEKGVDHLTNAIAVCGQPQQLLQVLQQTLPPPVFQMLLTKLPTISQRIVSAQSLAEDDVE
inactive: [1] -0.068 | crizotinib -0.019 | [2] 0.058 | [3] -0.06 | duvelisib 0.016 | gandotinib 0.116 | tozasertib -0.042 | [4] -0.062 | doramapimod -0.025 | bafetinib -0.194 | [5] -0.035 | nilotinib -0.002 | [6] -0.031 | dasatinib 0.039 | [7] 0.01 | [8] 0.003 | [9] 0.006 | tipifarnib -0.095 | mubritinib 0.017
active: ispinesib -0.358

TOM1 isoform 2 (UniProt O60784)
Chain of UniProt O60784 (O60784 whole entry, looked up): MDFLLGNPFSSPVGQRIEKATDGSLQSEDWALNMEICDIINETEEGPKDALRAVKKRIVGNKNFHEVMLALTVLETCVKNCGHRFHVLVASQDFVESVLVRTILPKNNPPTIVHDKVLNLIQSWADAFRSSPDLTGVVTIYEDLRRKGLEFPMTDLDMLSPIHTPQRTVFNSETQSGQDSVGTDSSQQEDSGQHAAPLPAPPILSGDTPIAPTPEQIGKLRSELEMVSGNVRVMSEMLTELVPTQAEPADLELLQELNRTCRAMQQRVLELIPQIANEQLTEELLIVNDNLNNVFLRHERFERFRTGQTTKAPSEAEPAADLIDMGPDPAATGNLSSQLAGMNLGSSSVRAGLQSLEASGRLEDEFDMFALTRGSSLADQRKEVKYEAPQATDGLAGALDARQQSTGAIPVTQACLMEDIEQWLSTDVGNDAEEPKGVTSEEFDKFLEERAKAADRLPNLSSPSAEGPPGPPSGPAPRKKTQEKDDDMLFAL
inactive: [1] 0.146 | crizotinib -0.002 | [2] 0.035 | [3] -0.096 | duvelisib 0.043 | gandotinib 0.101 | tozasertib 0.013 | [4] 0.023 | doramapimod -0.078 | ispinesib -0.043 | bafetinib -0.122 | [5] 0.026 | nilotinib -0.055 | [6] -0.104 | dasatinib -0.034 | [7] 0.116 | [8] -0.015 | [9] -0.012 | tipifarnib 0.022 | mubritinib -0.033
